Data from PubChem BioAssay (NCATS).
Where “and” joins values, the source holds several entries; their conditions need not be identical. Equal values may be shown once. Results filed as inconclusive are left out. Calls of active or inactive are those of the source. Unless noted, calls come from the whole dose curve; as a rule, active = well fitted curve in the direction sought with a large enough effect; inconclusive = small, poorly fitted or top-dose-only effect, or another doubt; inactive = no such curve, though single readings can be large; an effect the other way counts as inactive or inconclusive.

Tests used:
[1] = AP1 Signaling Pathway (AID 357; active = well fitted curve in either direction with a large enough effect, not every such curve was filed as active;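 note: ME-180 reporter cells stimulated with EGF at its EC50 level; % is set by controls: 0 for no effect and ±100 for the full control effect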); conditions: ME-180 AP-1-bla reporter, EGF-induced, beta-lactamase ratio, 5 h; at 38 µM (top of the series)
Summary of the method: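 A ratiometric CCF4 readout (405 nm excitation; 460 and 530 nm emission) quantified AP-1-driven beta-lactamase in ME-180 cells after 5 h with compound and EC50 EGF; AC50 values were derived for activators and inhibitors.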

[2] = molecular target: Cytochrome P450 1A2 (Homo sapiens) (UniProt P05177); assay: p450-cyp1a2 (AID 410; calls by dose curve; note: potency is the fitted concentration of half-maximal effect;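 for activity change, negative = inhibition: -100% = full effect of reference inhibitor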); conditions: recombinant CYP1A2, luciferin-ME demethylation, luminescence; series mostly up to 57 µM
Cytochrome P450 1A2 (Homo sapiens), sequence (P05177 whole entry, looked up): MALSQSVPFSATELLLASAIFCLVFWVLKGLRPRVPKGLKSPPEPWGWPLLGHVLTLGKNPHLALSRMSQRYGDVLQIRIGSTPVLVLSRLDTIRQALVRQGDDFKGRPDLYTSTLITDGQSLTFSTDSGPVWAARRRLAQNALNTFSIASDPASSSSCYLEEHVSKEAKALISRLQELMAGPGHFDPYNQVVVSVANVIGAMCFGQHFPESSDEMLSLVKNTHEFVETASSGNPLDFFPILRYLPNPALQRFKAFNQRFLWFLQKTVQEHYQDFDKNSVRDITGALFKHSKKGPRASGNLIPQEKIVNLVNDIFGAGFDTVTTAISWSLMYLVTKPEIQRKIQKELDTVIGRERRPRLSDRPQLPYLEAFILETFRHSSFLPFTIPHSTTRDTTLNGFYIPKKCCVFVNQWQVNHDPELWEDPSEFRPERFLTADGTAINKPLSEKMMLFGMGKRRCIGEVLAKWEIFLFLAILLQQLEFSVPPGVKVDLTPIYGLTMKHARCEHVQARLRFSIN
Summary of the method: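 Luminescent demethylation readout: Luciferin-ME (100uM, equal to Km) turned over by 20nM CYP1A2 for 60 min at room temperature after NADPH regeneration addition, following 10 min compound preincubation. Normalization used 57 uM furafylline as full inhibition.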

[3] = Stat Signaling Pathway (AID 446; active = well fitted curve in either direction with a large enough effect, not every such curve was filed as active;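 note: ME-180 cervical cancer cells given 40 pM IL-6 alongside compound; SIE-controlled beta-lactamase reporter measured as 460/530 nm FRET emission ratio; % is set by controls: 0 for no effect and ±100 for the full control effect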); conditions: ME-180 (cervical carcinoma) SIE beta-lactamase reporter, IL-6 stimulated, 5 h; at 38 µM (top of the series)
Summary of the method: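 Compound effects on IL-6-induced STAT reporter activity were measured in ME-180 cells. After overnight culture, cells were co-treated with 40 pM IL-6 for 5 hrs before beta-lactamase substrate loading at room temperature.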

[4] = molecular target: Glucocorticoid receptor (Homo sapiens) (UniProt P04150); assay: GR-GFP Redistribution (AID 450;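 active = compounds whose dose series gives a full or clear partial fitted curve of increased nuclear translocation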; note: potency is the fitted concentration of half-maximal effect); conditions: U2OS GR-GFP nuclear translocation, laser cytometry, 2 h
Glucocorticoid receptor (Homo sapiens), sequence (P04150 whole entry, looked up, the tested form may be a part): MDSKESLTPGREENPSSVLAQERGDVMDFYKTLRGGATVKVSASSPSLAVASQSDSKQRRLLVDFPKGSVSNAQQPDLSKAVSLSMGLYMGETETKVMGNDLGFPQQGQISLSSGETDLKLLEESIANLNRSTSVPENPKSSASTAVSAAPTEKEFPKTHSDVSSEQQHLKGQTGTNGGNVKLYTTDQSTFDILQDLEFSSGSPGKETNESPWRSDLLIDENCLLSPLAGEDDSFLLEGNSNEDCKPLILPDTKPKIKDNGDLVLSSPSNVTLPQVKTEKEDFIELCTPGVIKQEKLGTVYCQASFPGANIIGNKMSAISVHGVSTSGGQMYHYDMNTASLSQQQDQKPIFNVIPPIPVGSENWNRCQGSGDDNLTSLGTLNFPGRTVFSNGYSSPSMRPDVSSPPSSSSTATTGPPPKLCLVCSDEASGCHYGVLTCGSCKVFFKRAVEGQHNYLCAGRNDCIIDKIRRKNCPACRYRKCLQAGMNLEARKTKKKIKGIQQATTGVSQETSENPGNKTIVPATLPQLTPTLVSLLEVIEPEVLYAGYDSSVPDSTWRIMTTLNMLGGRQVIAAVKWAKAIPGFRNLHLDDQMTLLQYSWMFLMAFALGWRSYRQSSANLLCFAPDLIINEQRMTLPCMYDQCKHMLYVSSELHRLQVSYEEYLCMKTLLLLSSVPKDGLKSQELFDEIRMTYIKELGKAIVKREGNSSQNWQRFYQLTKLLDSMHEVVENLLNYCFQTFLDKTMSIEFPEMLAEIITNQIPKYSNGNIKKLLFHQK

[5] = molecular target: Glucocorticoid receptor (Homo sapiens) (UniProt P04150); assay: GR-EFC Redistribution (AID 451; calls by dose curve; note: potency is the fitted concentration of half-maximal effect); conditions: CHO-K1 GR-EFC translocation, beta-gal luminescence, 2 h
Summary of the method: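 CHO-K1 cells expressing nuclear EA and GR-ED fragments of b-gal; compounds titrated up to 46 uM final, 2 h at 37 C. GR nuclear translocation read as complemented b-gal luminescence after 1 h RT detection.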

[6] = molecular target: Mitogen-activated protein kinase 10 (Mus musculus) (UniProt Q61831); assay: JNK3 AlphaScreen Assay (AID 530; active = well fitted curve in either direction with a large enough effect, not every such curve was filed as active;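 note: kinase came from lysate of stimulated human HepG2 cells; signal reports phosphorylation of biotinylated GST-cJun 1-79 at Ser73 with 10 µM ATP; % is set by controls: 0 for no effect and ±100 for the full control effect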); conditions: JNK3 lysate, c-Jun phosphorylation; series mostly up to 57.1 µM
Summary of the method: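 Activity was read by AlphaScreen after JNK3-containing HepG2 lysate (cytokine pre-activated) phosphorylated biotinylated GST-cJun with 10 uM ATP at room temperature. Phospho-Ser73 cJun antibody with Protein-A acceptor beads provided detection.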

[7] = molecular target: 3',5'-cyclic-AMP phosphodiesterase 4B (Homo sapiens) (UniProt Q07343); assay: qHTS Assay for Inhibitors of PDE-IV (AID 607; active = well fitted activation curve with a large enough effect in the main read-out, with a control signal flat, not every such curve was filed as active; note: % of control where 0% means no effect); conditions: HEK293 ACTOne CNG channel cells, membrane potential fluorescence; series mostly up to 22.9 µM
3',5'-cyclic-AMP phosphodiesterase 4B (Homo sapiens), sequence (Q07343 whole entry, looked up): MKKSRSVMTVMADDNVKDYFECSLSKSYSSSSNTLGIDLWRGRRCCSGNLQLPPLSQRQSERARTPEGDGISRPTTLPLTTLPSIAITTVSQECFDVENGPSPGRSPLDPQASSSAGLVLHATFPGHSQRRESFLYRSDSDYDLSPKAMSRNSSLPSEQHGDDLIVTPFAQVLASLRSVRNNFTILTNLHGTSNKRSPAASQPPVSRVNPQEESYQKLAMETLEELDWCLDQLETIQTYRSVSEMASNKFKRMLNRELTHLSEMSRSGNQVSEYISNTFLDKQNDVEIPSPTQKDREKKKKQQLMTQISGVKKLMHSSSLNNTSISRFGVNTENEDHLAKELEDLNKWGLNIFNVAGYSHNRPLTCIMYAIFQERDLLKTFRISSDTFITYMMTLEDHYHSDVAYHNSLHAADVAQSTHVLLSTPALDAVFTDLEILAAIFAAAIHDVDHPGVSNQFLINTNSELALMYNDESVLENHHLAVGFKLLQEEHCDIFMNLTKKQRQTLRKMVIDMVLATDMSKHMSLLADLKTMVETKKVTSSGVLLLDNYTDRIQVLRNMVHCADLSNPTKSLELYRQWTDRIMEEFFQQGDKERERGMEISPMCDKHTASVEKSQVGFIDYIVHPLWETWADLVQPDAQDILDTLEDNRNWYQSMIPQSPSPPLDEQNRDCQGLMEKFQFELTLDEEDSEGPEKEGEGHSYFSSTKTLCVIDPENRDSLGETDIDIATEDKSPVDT
Summary of the method: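 ACTOne HEK293 cells carry a modified cAMP-gated CNG channel and express endogenous PDE4; plated 1000 cells/well, compounds up to 22.9 uM final. Membrane-potential dye fluorescence (ex 535/em 590) was read; parental cells received 10 uM forskolin + 100 uM RO 20-1724.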

[8] = molecular target: Guanine nucleotide-binding protein G(i) subunit alpha-1 (Homo sapiens) (UniProt P63096); assay: qHTS Assay for Inhibitors of RGS12 GoLoco Motif Activity (Green Fluorophore) (AID 879); conditions: Galphai1/FITC-RGS12 GoLoco peptide, fluorescence polarization; series mostly up to 57.1 µM;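 note: 0% = labeled peptide with Gαi1 and full inhibition = labeled peptide alone without protein; negative values mean loss of peptide binding seen as reduced polarization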
Guanine nucleotide-binding protein G(i) subunit alpha-1 (Homo sapiens), sequence (P63096 whole entry, looked up): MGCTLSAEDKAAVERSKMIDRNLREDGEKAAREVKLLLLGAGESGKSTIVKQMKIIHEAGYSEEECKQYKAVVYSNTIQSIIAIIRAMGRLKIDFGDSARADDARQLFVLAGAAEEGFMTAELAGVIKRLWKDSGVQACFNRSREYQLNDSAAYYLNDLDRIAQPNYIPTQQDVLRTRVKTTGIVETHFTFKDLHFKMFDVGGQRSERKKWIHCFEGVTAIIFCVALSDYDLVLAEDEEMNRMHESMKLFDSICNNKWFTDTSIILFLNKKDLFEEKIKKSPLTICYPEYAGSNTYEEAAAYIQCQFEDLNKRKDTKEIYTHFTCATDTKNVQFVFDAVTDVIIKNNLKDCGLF
Summary of the method: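 A drop in FITC polarization marked displacement of the FITC-tagged RGS12 GoLoco peptide (10 nM) from Gαi1 (50 nM). Compounds were incubated 10 min at room temperature in Tris pH 7.5 buffer containing 150 mM NaCl, 0.1 mM GDP and 0.05% NP40; unlabeled peptide titration served as control.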

[9] = molecular target: Cytochrome P450 2D6 (Homo sapiens) (UniProt P10635); assay: qHTS Assay for Inhibitors and Substrates of Cytochrome P450 2D6 (AID 891); conditions: recombinant CYP2D6, luciferin-ME EGE luminescence; series mostly up to 57.1 µM;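 note: luciferin methyl ether substrate demethylated by CYP2D6 with NADPH regeneration; % is set by controls: 0 for no effect and ±100 for the full control effect; nearly all actives have a fitted effect of over 60% in size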
Summary of the method: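 Luminescent read-out of luciferin formed by 5 nM human CYP2D6 demethylating 30 uM Luciferin-ME EGE (Km level) over 60 min at room temperature after NADPH regeneration addition. Data normalized to full inhibition by 1.43 uM quinidine.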

[10] = molecular target: Cytochrome P450 2C19 (Homo sapiens) (UniProt P33261); assay: qHTS Assay for Inhibitors and Substrates of Cytochrome P450 2C19 (AID 899); conditions: recombinant CYP2C19, luciferin-H EGE luminescence; series mostly up to 57.1 µM; note: % is set by controls: 0 for no effect and ±100 for the full control effect; nearly all actives have a fitted effect of over 60% in size
Cytochrome P450 2C19 (Homo sapiens), sequence (P33261 whole entry, looked up): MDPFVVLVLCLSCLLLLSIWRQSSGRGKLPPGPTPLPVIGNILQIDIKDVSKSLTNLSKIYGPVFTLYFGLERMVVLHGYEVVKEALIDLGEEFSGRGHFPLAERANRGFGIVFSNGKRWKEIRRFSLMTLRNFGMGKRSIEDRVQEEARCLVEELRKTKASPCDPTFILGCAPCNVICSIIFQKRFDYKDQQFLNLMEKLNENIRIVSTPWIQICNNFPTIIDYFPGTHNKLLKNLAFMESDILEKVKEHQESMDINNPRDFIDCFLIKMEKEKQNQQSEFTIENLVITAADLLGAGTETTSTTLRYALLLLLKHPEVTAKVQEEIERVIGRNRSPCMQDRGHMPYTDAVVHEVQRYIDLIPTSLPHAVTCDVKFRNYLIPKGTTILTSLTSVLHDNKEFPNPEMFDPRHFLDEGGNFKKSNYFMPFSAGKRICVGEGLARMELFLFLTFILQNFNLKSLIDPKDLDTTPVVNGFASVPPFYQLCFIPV
Summary of the method: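 Luminescent read-out of luciferin formed from Luciferin-H EGE (10uM, equal to KM). Enzyme 5nM in 50mM KPO4; compound added, 10 min at 37C, then NADPH regenerating system for 60 min at 37C. Full inhibition defined by 57uM ketoconazole.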

[11] = molecular target: Pyruvate kinase (Leishmania mexicana) (UniProt Q27686); assay: qHTS Validation Assay for Inhibitors of Leishmania Mexicana Pyruvate Kinase (AID 945);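 note: 0% = DMSO only neutral control wells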; conditions: purified L. mexicana pyruvate kinase, enzyme activity, E451W mutant enzyme; series mostly up to 57.5 µM
Pyruvate kinase (Leishmania mexicana), sequence (Q27686 2-499 E452W): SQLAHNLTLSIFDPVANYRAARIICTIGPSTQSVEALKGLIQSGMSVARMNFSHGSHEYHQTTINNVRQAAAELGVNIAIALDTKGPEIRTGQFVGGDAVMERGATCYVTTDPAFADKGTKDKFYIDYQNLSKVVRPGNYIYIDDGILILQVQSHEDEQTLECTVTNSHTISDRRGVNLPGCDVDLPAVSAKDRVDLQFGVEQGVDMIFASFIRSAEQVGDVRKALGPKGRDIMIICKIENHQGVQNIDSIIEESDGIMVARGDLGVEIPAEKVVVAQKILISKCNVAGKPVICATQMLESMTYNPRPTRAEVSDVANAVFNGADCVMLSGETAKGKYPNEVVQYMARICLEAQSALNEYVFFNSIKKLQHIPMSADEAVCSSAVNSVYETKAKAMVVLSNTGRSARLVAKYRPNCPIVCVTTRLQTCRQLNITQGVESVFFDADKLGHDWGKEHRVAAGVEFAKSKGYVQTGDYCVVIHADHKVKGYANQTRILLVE
Summary of the method: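 The enzyme is a highly purified E451W mutant of LmPYK used at 0.2 nM. It converts 0.5 mM PEP and 0.1 mM ADP over 1 h at room temperature; product ATP is quantified by luciferase luminescence relative to DMSO controls.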

[12] = molecular target: Alpha-galactosidase A (Homo sapiens) (UniProt P06280); assay: Counterscreen for Glucocerebrosidase Inhibitors: qHTS Assay for Human alpha-Galactosidase at pH 4.5 (AID 992); conditions: purified enzyme, fluorogenic substrate; series mostly up to 76.9 µM; note: 0% is about no effect
Alpha-galactosidase A (Homo sapiens), sequence (P06280 whole entry, looked up): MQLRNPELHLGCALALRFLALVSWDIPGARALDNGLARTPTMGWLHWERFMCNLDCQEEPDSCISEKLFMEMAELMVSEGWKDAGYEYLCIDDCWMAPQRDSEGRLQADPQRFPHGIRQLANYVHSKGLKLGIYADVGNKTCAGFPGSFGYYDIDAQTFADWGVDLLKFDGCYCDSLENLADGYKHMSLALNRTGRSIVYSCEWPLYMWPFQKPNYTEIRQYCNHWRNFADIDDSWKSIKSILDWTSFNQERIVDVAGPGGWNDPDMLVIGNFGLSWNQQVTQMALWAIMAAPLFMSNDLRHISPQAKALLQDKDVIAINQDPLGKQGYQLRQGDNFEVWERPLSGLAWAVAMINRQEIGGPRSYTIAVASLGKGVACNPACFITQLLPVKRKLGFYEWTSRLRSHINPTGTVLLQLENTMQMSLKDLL
Summary of the method: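 Citrate buffer pH 4.5, Tween-20 0.005%. Enzyme 2 nM, substrate 80 uM, 20 min RT. Stop pH 10. Fluorescence Ex 365/Em 440. AC50 by Hill fit.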

[13] = molecular target: alpha-glucosidase (Oryza sativa, rice) (UniProt Q653V4); assay: Counterscreen for Glucocerebrosidase Inhibitors: qHTS Assay for Rice alpha-Glucosidase at pH 5.0 (AID 997); conditions: rice alpha-glucosidase enzyme activity; series mostly up to 76.9 µM;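 note: 0% = full activity with enzyme and -100% = basal without enzyme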
Summary of the method: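 Endpoint fluorogenic assay at pH 5.0: compounds (0.7 nM to 77 uM) titrated against 4 nM rice enzyme and 400 uM 4-MU-alpha-glucoside for 20 min at room temperature; NaOH/glycine stop, read ex 365/em 440 nm, Hill-fitted AC50.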

[14] = qHTS Assay for Lipid Storage Modulators (AID 1519; calls by dose curve); conditions: Drosophila S3 cells, BODIPY lipid droplet/cell ratio, laser cytometry, cells loaded with oleic acid; for activity change, negative = inhibition: at 57.5 µM (top of the series)
Summary of the method: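 Cells seeded at 5,000 per well were treated with compounds over a concentration series and loaded with oleic acid (400 uM, as added). Lipid droplet fluorescence (488 nm excitation, 500-530 nm channel) was read by laser-scanning cytometry and normalized to 20 uM Triacsin C.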

[15] = molecular target: Ubiquitin carboxyl-terminal hydrolase 1 (Homo sapiens) (UniProt O94782); assay: Inhibitors of USP1/UAF1: Pilot qHTS (AID 504865); conditions: purified USP1/UAF1, Ub-rhodamine cleavage fluorescence; series mostly up to 114 µM;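 note: rhodamine fluorescence freed from ubiquitin-rhodamine substrate followed over time; top concentration of the series differs between compounds; % is set by controls: 0 for no effect and ±100 for the full control effect; nearly all actives have a fitted effect of over 35% in size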
Ubiquitin carboxyl-terminal hydrolase 1 (Homo sapiens), sequence (O94782 whole entry, looked up): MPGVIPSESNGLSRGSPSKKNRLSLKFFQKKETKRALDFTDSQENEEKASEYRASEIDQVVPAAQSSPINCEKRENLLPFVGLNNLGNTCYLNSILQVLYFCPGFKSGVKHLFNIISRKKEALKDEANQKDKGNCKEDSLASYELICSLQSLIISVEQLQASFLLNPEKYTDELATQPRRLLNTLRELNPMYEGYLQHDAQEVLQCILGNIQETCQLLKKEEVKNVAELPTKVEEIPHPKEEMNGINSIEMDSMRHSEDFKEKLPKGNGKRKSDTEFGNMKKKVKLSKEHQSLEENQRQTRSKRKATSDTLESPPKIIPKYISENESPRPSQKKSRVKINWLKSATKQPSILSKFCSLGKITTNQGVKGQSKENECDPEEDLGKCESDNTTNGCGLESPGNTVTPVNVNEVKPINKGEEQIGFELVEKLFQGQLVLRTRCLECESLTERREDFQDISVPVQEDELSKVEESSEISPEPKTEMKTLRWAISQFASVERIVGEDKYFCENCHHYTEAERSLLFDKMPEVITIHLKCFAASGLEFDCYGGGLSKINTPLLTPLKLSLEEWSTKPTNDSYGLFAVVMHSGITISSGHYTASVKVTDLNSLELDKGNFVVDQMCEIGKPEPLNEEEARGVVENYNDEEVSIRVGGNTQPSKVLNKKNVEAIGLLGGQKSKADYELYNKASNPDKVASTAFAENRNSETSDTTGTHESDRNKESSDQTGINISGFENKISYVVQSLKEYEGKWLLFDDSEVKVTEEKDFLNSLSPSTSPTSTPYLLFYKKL
Summary of the method: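 USP1/UAF1 complex at 1 nM preincubated 15 min at room temperature with compound, then Ub-Rho substrate added at 150 nM final. Fluorescence (480/540 nm) read kinetically in 50 mM HEPES pH 7.8, 0.5 mM EDTA, 1 mM TCEP, 0.1 mg/ml BSA, 0.01% Tween-20.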

[16] = molecular target: DNA dC->dU-editing enzyme APOBEC-3G (Homo sapiens) (UniProt Q9HC16); assay: qHTS for inhibitors of Vif-A3G interactions: Validation (AID 588379); conditions: Vif-A3G protein interaction assay; series mostly up to 46.1 µM; note: 0% is about no effect
DNA dC->dU-editing enzyme APOBEC-3G (Homo sapiens), sequence (Q9HC16 whole entry, looked up): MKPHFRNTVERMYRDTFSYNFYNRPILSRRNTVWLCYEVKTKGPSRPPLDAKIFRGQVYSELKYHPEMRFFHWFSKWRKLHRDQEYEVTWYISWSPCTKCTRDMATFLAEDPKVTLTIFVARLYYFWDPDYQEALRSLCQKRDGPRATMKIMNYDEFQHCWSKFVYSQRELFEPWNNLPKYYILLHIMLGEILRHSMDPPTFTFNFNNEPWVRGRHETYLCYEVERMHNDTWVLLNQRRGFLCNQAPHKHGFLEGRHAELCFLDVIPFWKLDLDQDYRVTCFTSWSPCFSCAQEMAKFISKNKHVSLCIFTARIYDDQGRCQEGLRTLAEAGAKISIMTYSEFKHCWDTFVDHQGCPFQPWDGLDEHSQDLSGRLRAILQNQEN
Summary of the method: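 Yellow fluorescence (Ex 488, Em 500-530) of Vif-coexpressing HeLa A3G-eYFP cells, scanned by Acumen cytometer, reports blocked A3G degradation. Cells plated at 700/well overnight at 37 deg C before compound addition, then a further overnight compound incubation at 37 deg C.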

[17] = test system: Zika virus NS2B-NS3 protease; assay: Primary screen GU AMC qHTS for Zika virus inhibitors (AID 1347154); conditions: Zika NS2B-NS3 unlinked protease, AMC fluorogenic substrate; series mostly up to 54.1 µM;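 note: 0% = no-inhibitor control and -100% = no-enzyme control; nearly all actives have a fitted effect of over 70% in size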
Summary of the method: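 Unlinked Zika NS2B hydrophilic domain–NS3 protease complex at 25 nM in 10 mM Tris-HCl pH 8.0, 0.01% Tween 20, with an AMC peptide substrate. Fluorescence change (340/450 nm) over 15 min at room temperature, normalized to controls, fitted to 4-parameter Hill.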

[18] = Primary qHTS for small molecule stabilizers of the endoplasmic reticulum resident proteome: Secreted ER Calcium Modulated Protein (SERCaMP) assay (AID 1508630); conditions: SH-SY5Y GLuc-SERCaMP (Gaussia luciferase released on ER calcium loss) secretion, thapsigargin, luminescence; series mostly up to 38.4 µM; note: % is set by controls: 0 for no effect and ±100 for the full control effect
Summary of the method: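 The SH-SY5Y reporter protocol was run at 3 concentrations up to 38.3 uM (primary) or 11 concentrations (follow-up): 16 h compound, 100 nM thapsigargin for 4 h, then extracellular luciferase luminescence.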

[19] = molecular target: Cytochrome P450 3A4 (Homo sapiens) (UniProt P08684); assay: qHTS Assay for Activators of Cytochrome P450 3A4 (AID 885); conditions: recombinant CYP3A4, Luciferin-PPXE luminescence, 60 min; series mostly up to 57.1 µM; note: nearly all actives have a fitted effect of over 65% in size
Summary of the method: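 CYP3A4 activity: Luciferin-PPXE O-dealkylation, 25uM substrate, 200mM KPO4, RT throughout. Read-out is luciferase luminescence; higher values reflect activation.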

[20] = NFAT Signaling Pathway (AID 444; active = well fitted curve in either direction with a large enough effect, not every such curve was filed as active); conditions: Jurkat NFAT-bla M1, carbachol, beta-lactamase ratio, 5 h; at 38 µM (top of the series)
Summary of the method: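 Jurkat cells with NFAT-driven β-lactamase reporter and co-expressed M1 receptor, stimulated with carbachol (final 1 uM, ~EC50), compound titration, 5 h at 37 °C. CCF4 loaded 1 h at RT; 460/530 nm ratio gave %activity and AC50.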

[21] = measured here: cell count channel max response
[22] = measured here: lipid channel max response

O=C(O)[C@H]1CN(CCCP(=O)(O)O)CCN1
-5.69% and -2.47%: max response [14, 21]
0.367% and -3.68%: max response [14, 22]
inactive: activity change, negative = inhibition [1] 1.7% | Potency [2] | activity, negative = inhibition [3] 7.55% | Potency [4] > 46 µM | Potency [5] > 46 µM | Potency [6] | Potency [7] | outcome [8] | Potency [9] | Potency [10] | Potency [11] | outcome [12] | outcome [13] | activity change, negative = inhibition [14] 5.99% and -0.486% | Potency [15] | Potency [16] | Potency [17] | Potency [18]

N[C@H](C(=O)O)c1ccc(C(=O)O)cc1
-7.12%: max response [14, 22]
inactive: Potency [2] | Potency [4] > 46 µM | Potency [5] > 46 µM | activity change, negative = inhibition [14] -2.07% | Potency [15] | Potency [16] | Potency [17] | Potency [18]
-4.05%: max response [14, 21]

N[C@H](CCC(=O)N[C@H](CSN=O)C(=O)NCC(=O)O)C(=O)O
13.2%: max response [14, 21]
inactive: activity change, negative = inhibition [1] -9.57% | Potency [2] | activity, negative = inhibition [3] 14.7% | Potency [4] > 46 µM | Potency [5] > 46 µM | Potency [6] | Potency [7] | outcome [8] | Potency [11] | outcome [12] | outcome [13] | activity change, negative = inhibition [14] 1.5% | Potency [16] | Potency [17] | Potency [18]
16.6%: max response [14, 22]

C1=C(CN2CCOCC2)COc2c1cccc2OC[C@@H]1CNCCO1
active: Potency [2] 12.6 µM
5.43%: max response [14, 21]
3.99%: max response [14, 22]
inactive: Potency [4] > 46 µM | Potency [5] > 46 µM | Potency [6] | Potency [7] | Potency [19] | activity change, negative = inhibition [14] 0.797% | Potency [15] | Potency [16] | Potency [17] | Potency [18]

C[C@@](N)(C(=O)O)c1ccc(C(=O)O)cc1
-13.1% and 2.03%: max response [14, 22]
inactive: activity change, negative = inhibition [1] 2.6% | Potency [2] | activity change, negative = inhibition [20] 6.09% | activity, negative = inhibition [3] 4.5% | Potency [4] > 46 µM | Potency [5] > 46 µM | Potency [6] | Potency [7] | outcome [8] | Potency [11] | outcome [12] | outcome [13] | activity change, negative = inhibition [14] -1.38% and 3.86% | Potency [15] | Potency [16] | Potency [17] | Potency [18]
-12.7% and -2.32%: max response [14, 21]

CC[C@](N)(CCC(=O)O)C(=O)O
active: Potency [2] 20 µM
inactive: Potency [4] > 46 µM | Potency [5] > 46 µM | activity change, negative = inhibition [14] -0.484% | Potency [15] | Potency [16] | Potency [17] | Potency [18]
15.7%: max response [14, 22]
20.6%: max response [14, 21]
